SMARCA2 act = activators of SMARCA2 function | MG213 cells, MMTV-luciferase reporter, dexamethasone, overnight | activation, % at 9.1 µM | hit rate 1% among 370,000 | AID 652017; in the data active = activation above about 7.8%;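 also: 0% = vehicle wells and 100% = reference activator wells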
MsrA inhibitor = inhibits bovine methionine sulfoxide reductase A; hit rate 0.75% among 360,000; AID 651718; inhibition, % at 15.5 µM; purified bovine MsrA, absorbance read-out;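 also: 0% = vehicle wells with enzyme and 100% = reference inhibitor wells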
MsrA act = activates bovine MsrA enzyme; hit rate 0.3% among 360,000; purified bovine MsrA, absorbance read-out; activation, % at 10.6 µM; in the data active = activation above about 7.5%;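 also: 0% = vehicle and 100% = reference activator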
proKLK7 act = activators of human kallikrein-7 zymogen; hit rate 0.9% among 370,000; activation, % at 7 µM; purified proKLK7, EDANS-DABCYL substrate fluorescence; 100% is mature enzyme control, 0% vehicle; P49862;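 active = activation above the mean of all tested compounds plus 3 SD, computed per campaign excluding outliers beyond control limits, cut at about 13% in these data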
Target sequence (P49862 whole entry, looked up): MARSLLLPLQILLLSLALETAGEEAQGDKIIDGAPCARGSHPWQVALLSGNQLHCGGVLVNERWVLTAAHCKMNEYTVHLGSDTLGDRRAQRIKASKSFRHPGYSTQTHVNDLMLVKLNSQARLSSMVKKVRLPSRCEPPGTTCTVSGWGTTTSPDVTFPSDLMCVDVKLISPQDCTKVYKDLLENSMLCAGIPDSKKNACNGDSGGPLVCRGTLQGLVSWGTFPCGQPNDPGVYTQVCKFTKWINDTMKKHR
MsrA inh confirm = confirmation of bovine MsrA inhibitors; purified bovine MsrA, absorbance read-out; hit rate 41% among 2,300; shares compounds with MsrA inhibitor; inhibition, % at 15.5 µM;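 also: coupled to thioredoxin reductase with NADPH and selenocystamine and DMSO as substrate; 0% = vehicle only and 100% = full effect of reference inhibitor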
Numbers without * were called inactive; . = not tested or not shown. Most compounds without a hit are left out; they make up all but 2.8% or so of the library. Rule as the data show it, unless noted: active = inhibition above about 4.5%; inactive = the rest.

SMILES	SMARCA2 act	MsrA inhibitor	MsrA act	proKLK7 act	MsrA inh confirm
COc1cc(C(c2c(O)nc(SC)[nH]c2=O)c2c(O)nc(SC)[nH]c2=O)cc(OC)c1OC	0	0	-4	-1	.
C[C@@H]1C[C@H]2[C@@H](C)C(=O)N3[C@H](c4ccccc4)[C@H](C)C[C@H]3[C@@H](C)C(=O)N2[C@@H]1c1ccccc1	-1	.	.	1	.
CN1/C(=C\C=Nc2cc(S(=O)(=O)N3CCOCC3)ccc2N2CCOCC2)C(C)(C)c2ccccc21	0	7.6*	-1	1	2
Cc1ccc(NC(=O)COC(=O)Cn2c(C)csc2=O)cc1	-4	-2	1	0	.
COc1cccc(C(O)c2nccn2Cc2ccccc2)c1OC (configuration not stated)	0	12*	-2	0	4
Cc1ccc(/C=N/N=C2/NC(=O)C(CC(=O)N3CCOCC3)S2)cc1 (configuration not stated)	-3	5.8*	-4	0	2
CC(/C=C/C=C/c1ccccc1)=N\NC(=O)c1cccnc1	-4	7.6*	-7	0	4.5*
NC1=NC(=O)/C(=C/c2cccs2)S1	-1	6.2*	-4	0	4
CCOC(=O)NC(=O)CSc1nc(-c2ccc(C)c(C)c2)cn1-c1ccccc1	6	-1	-4	1	.
CCN(CC)S(=O)(=O)c1ccc(N/N=C/c2ccccc2OCC(=O)O)c([N+](=O)[O-])c1	-4	5.6*	-10	0	2
CCCOc1ccc2c(CC)cc(=O)oc2c1C	-1	0	-10	0	.
CCOC(=O)c1c(C)[nH]sc1=S	-2	4.9*	5	0	3
CCCCOCCCNC(=O)C[C@H]1C(=O)N(CCCOC)C2=CCCCC[C@]21C(=O)OC	0	.	.	-1	.
O=C(c1cccn2c(=O)c3ccccc3nc12)N1CCN(c2ccccn2)CC1	0	2	-4	0	.
COc1ccc(-n2c(SCC(=O)NCC3CCCO3)nc3ccccc3c2=O)cc1Cl (configuration not stated)	-3	2	6	0	.
O=C(NCc1ccco1)/C(=C\C=C\c1ccccc1)NC(=O)c1ccccc1Br	-5	5.0*	-6	0	2
N#C/C(=C\c1ccc(-c2cccc(C(F)(F)F)c2)o1)C(=O)Nn1cnnc1	-1	4.8*	-7	1	2
Cn1cc(/C=C2\SC(=O)NC2=S)c2ccccc21	-2	22*	-11	0	7.0*
O=C1OC(c2ccccc2)=N/C1=C\N1CCCCC1	3	5.7*	-2	0	6.9*
COc1ccc(-n2c(SCC(=O)Nc3ccc4c(c3)OCCO4)nnc2-c2ccccc2)cc1	-3	.	.	0	.
Cc1ccccc1C1=NC(C(F)(F)F)(C(F)(F)F)c2c(n(C)c(=O)n(C)c2=O)N1	-5	5.4*	-6	1	3
COc1ccc(/C=C/C(=O)c2ccc[nH]2)cc1OC	7	5.4*	-11	11	4
COc1ccc(-n2nnc3c(SC(C(C)=O)C(=O)N(C)C)ncnc32)cc1 (configuration not stated)	2	5.4*	-5	-1	3
Nc1ccc(-c2nc3ccccc3[nH]2)cc1	1	2	-3	1	.
C/C(=N\NC(=O)Nc1ccccc1)c1ccc2ccccc2c1	0	1	-3	0	.
SMILES	SMARCA2 act	MsrA inhibitor	MsrA act	proKLK7 act	MsrA inh confirm
Cc1nc2ccccn2c(=O)c1NC(=O)c1ccco1	-4	4.8*	-1	-1	2
CCC(C)Cn1cnc2c(Sc3c([N+](=O)[O-])ncn3C)nc(N)nc21 (configuration not stated)	-1	4.9*	-3	0	4.9*
COc1ccc(/C=N/N(C)c2cc(=O)n(C)c(=O)[nH]2)cc1OC	0	11*	-4	0	7.0*
COc1ccc(C(=O)NC2CCCCCC2)cc1S(=O)(=O)N1CCCC1	0	-1	-10	0	.
CCCN1CCC2(CC1)C(C#N)=C(N)Oc1c2sc2nc(C)cc(C)c12	0	1	-6	3	.
Cc1cc(-c2ccc(/C=N/n3cnnc3)o2)ccc1Cl	0	4.8*	-5	-1	3
CCN1C(C(=O)Nc2cc(C)on2)=C(O)c2ccccc2S1(=O)=O	-1	5.1*	-5	1	2
O=C(CN1C(=O)CCSc2ccccc21)Nc1ccc(Cl)cc1	-5	.	.	1	.
COc1ccc(NC(=O)C2(C)Cc3c(-c4ccc(N(C)C)cc4)ccnc3O2)cc1 (configuration not stated)	-1	-1	-2	-8	.
Cc1ccc(/C(N)=N/OC(=O)c2ccco2)cc1	6	1	-2	1	.
O=C(COc1ccc(Br)cc1)OCC(=O)N1CCOCC1	1	0	0	0	.
O=C(NC1(Cc2ccccc2)CCN(CCc2cccs2)C1=O)c1ccccc1 (configuration not stated)	0	0	-1	0	.
CN(C)CC(C)(C)CN=Cc1c(O)[nH]c2ccccc12	-2	6.0*	-6	0	1
NC(=O)COc1ccc2oc(=O)cc(-c3cc4ccccc4o3)c2c1	0	23*	-4	-12	20*
O=C(CSc1nnc(-c2ccccn2)n1Cc1ccco1)Nc1ccc(Oc2ccccc2)cc1	-6	.	.	0	.
O=C1CC(C(=O)Nc2ccc(F)cc2)S/C(=N\N=C\c2ccco2)N1 (configuration not stated)	0	6.3*	-5	0	5.0*
C[C@]12c3[nH]c4cc(-c5ccco5)ccc4c3CCN1C(=O)[C@@H](CC(=O)NCCCn1ccnc1)C[C@@H]2C(=O)N1CCOCC1	.	.	-1	.	.
C/C=C/c1ccc2c(c1)O[C@H](CN(C)C(=O)NC1CCCC1)[C@H](C)CN([C@H](C)CO)S2(=O)=O	-2	0	-5	0	.
COc1ccc2c(c1)-c1c(sn(-c3ccccc3)c1=S)C(C)(C)N2	-3	4.7*	-6	0	1
CC(=O)NC(c1ccccc1)c1nc(-c2cc(F)cc(F)c2)cs1 (configuration not stated)	-5	1	-6	1	.
Cc1ccc(NC(=O)CN2C(=O)NC(C)(C3CC3)C2=O)c([N+](=O)[O-])c1 (configuration not stated)	0	9.4*	-4	0	6.0*
CC(C)(C)N1Cc2nnn(Cc3ccccc3)c2-c2cc(N3CCCC3)ccc2S1(=O)=O	-4	.	.	-5	.
CCOc1cc(/C=C2/NC(=O)NC2=O)cc(Br)c1OCc1ccc(C(=O)O)cc1	-3	6.2*	-6	1	2
CCc1nc2ccc(C(=O)N3CCN(S(=O)(=O)CC)CC3)cn2c1N(C)C(=O)c1cccc(OC)c1	-4	1	-2	0	.
COc1cc(NS(=O)(=O)c2cc(NC(C)=O)ccc2OC)c(OC)cc1NC(=O)c1ccccc1	3	1	0	0	.
CCOC(=O)c1cc(C(C)(C)C)nc(SC)c1C#N	-1	6.2*	-4	0	3
Cc1ccc2cc(C#N)c(SCC(=O)NNC(=O)Cc3ccccc3)nc2c1	0	0	-12	1	.
CN(C)c1ccc(C(=O)N/N=C/c2ccccn2)cc1	2	7.4*	-3	0	4
CCCc1n[nH]c2c1/C(=N\OCC)CC(C)(C)C2	-1	4.8*	-1	1	2
